Data taken from the antibiotic and cytotoxicity screens of Wong et al. (2023).
The whole screen tested about 39,000 compounds, of which about 3,300 (8.5%) were called active. What follows is part of a selection rich in actives, with near analogues and random picks from the rest.

System: HepG2
Assay: cytotoxicity call (relative viability < 0.9)
Settings: 10 µM

| SMILES | cytotoxicity call |
| --- | --- |
| CN(C)CCCN1C(=O)[C@@H]2[C@@H](C1=O)[C@@H]1C=C[C@@H]2C1 | inactive |
| C[C@H]1CC/C=C\[C@H]2O[C@@]34C=CCN(CCN5CCOCC5)C(=O)[C@H]3N(CCCO)C(=O)[C@@H]4[C@@H]2C(=O)O1 | inactive |
| O=C(C[C@@H]1C[C@@H]2c3cc(NC(=O)Nc4ccc(C(F)(F)F)cc4)ccc3O[C@@H]2[C@@H](CO)O1)NCc1ccc(Cl)cc1 | inactive |
| NC(=O)N1C(=O)[C@H]2[C@H](C1=O)[C@H]1C=C(CCCO)[C@@H]2[C@H](c2cccs2)N1Cc1cc2c(cc1Br)OCO2 | inactive |
| CNC[C@H]1Oc2c(NS(=O)(=O)c3cn(C)cn3)cccc2C(=O)N([C@@H](C)CO)C[C@@H]1C | inactive |
| CCCCOc1ccc(OCCCN2CCOCC2)cc1.Cl | inactive |
| CCn1c(=S)[nH]c2ccccc21 | inactive |
| C[C@H]1CN([C@@H](C)CO)C(=O)c2cccc(NS(=O)(=O)c3ccccc3)c2O[C@@H]1CN(C)Cc1ccc(Cl)c(Cl)c1 | inactive |
| Cc1ccc(S(=O)(=O)Nc2ccc3c(c2)C(=O)N([C@H](C)CO)C[C@@H](C)[C@H](CN(C)Cc2ccc(Cl)c(Cl)c2)OCCCC[C@H](C)O3)cc1 | active |
| COc1cc(C=Cc2ccc(O)cc2)cc(OC)c1 | active |
| C[C@@H]1CCCCO[C@@H](CN(C)C(=O)Nc2cccc3ccccc23)[C@H](C)CN([C@@H](C)CO)C(=O)c2cc(NC(=O)Nc3ccc(F)cc3)ccc2O1 | inactive |
| c1cc2c(cc1-c1nn[nH]n1)OCO2 | inactive |
| COc1cc2c3cc1Oc1cc(ccc1O)O[C@H]1c4c(cc(OC)c(O)c4Oc4ccc(cc4)C[C@@H]3N(C)CC2)CCN1C | inactive |
| Cc1cc(C(=O)O)c(=O)[nH]c1C | inactive |
| COc1ccc2c3c([nH]c2c1)[C@H](CO)N(C[C@]13CCN(CC1)C(=O)Nc1ccc(cc1)F)C(=O)c1ccc(cc1)F | inactive |
| CC(Cc1ccc(O)c(O)c1)C(C)Cc1ccc(O)c(O)c1 (configuration not stated) | inactive |
| Cc1ccc(S(=O)(=O)N(C)C[C@H]2OCCCC[C@H](C)Oc3ccc(NC(=O)C4CCCCC4)cc3C(=O)N([C@@H](C)CO)C[C@H]2C)cc1 | inactive |
| C[C@@H]1CN([C@H](C)CO)C(=O)c2cc(NS(=O)(=O)c3cccs3)ccc2O[C@@H](C)CCCCO[C@H]1CN(C)C(=O)NC1CCCCC1 | inactive |
| COc1ccc(S(=O)(=O)N(C)C[C@@H]2Oc3ccc(NS(=O)(=O)c4ccccc4)cc3CC(=O)N([C@H](C)CO)C[C@H]2C)cc1 | inactive |
| COc1ccc(S(=O)(=O)Nc2ccc3c(c2)C(=O)N([C@H](C)CO)C[C@@H](C)[C@H](CN(C)Cc2ccc(Oc4ccccc4)cc2)O3)cc1 | active |
| C[C@@H]1CCCCO[C@@H](CN(C)C(=O)Nc2ccc3c(c2)OCO3)[C@@H](C)CN([C@H](C)CO)C(=O)c2cc(NC(=O)Nc3cccc4ccccc34)ccc2O1 | inactive |
| Cn1c(=O)c2cc(S(=O)(=O)NCCC(=O)NC3CCCC3)ccc2n(C)c1=O | active |
| C[C@@H]1CCCCO[C@@H](CN(C)S(=O)(=O)c2ccc(Cl)cc2)[C@H](C)CN([C@H](C)CO)C(=O)c2cc(NS(=O)(=O)c3ccccc3)ccc2O1 | active |
| C[C@H]1COC(=O)[C@H](Cc2ccc(F)cc2)CC=CC[C@@H](CC(=O)N[C@H](CO)Cc2ccccc2)C(=O)N1 | inactive |

| SMILES | cytotoxicity call |
| --- | --- |
| O=C(C[C@H]1CC[C@H]2[C@@H](COC[C@@H](O)CN2S(=O)(=O)c2ccccc2)O1)NCCN1CCCCC1 | inactive |
| C[C@@H]1CN([C@@H](C)CO)C(=O)Cc2cc(NC(=O)CCCN(C)C)ccc2O[C@H]1CN(C)Cc1ccc(Oc2ccccc2)cc1 | inactive |
| COc1cccc(-c2cn(CC[C@@H]3CC[C@@H](NS(=O)(=O)c4ccccc4Cl)[C@H](CO)O3)nn2)c1 | inactive |
| CC(C)CCC[C@@H](C)[C@H]1CC[C@H]2[C@@H]3C[C@@H](O)[C@@]4(O)C[C@@H](O)CC[C@]4(C)[C@H]3CC[C@]12C [CHOLESTAN-3beta,5alpha,6beta-TRIOL ] | active |
| O=C1CC[C@@H](C(=O)O)N1 | inactive |
| Cc1ccc(S(=O)(=O)Nc2cccc3c2O[C@H](CN(C)S(=O)(=O)c2cccs2)[C@H](C)CN([C@H](C)CO)C3=O)cc1 | inactive |
| OC[C@@H](O)[C@@H](O)CO | inactive |
| COc1ccc(S(=O)(=O)Nc2ccc3c(c2)CC(=O)N([C@@H](C)CO)C[C@H](C)[C@@H](CN(C)Cc2ccc(Oc4ccccc4)cc2)O3)cc1 | active |
| OC[C@H]1CC[C@@H]2O[C@H](CCc3ccc(C#CCc4ccccc4)cc3)[C@H](n3cc(-c4ccccc4)nn3)C[C@@H]2O1 | inactive |
| O=C(NCc1ccccc1)OCCO | inactive |
| Cc1noc(C)c1S(=O)(=O)Nc1cccc2c1O[C@@H](CN(C)S(C)(=O)=O)[C@@H](C)CN([C@H](C)CO)C2=O | inactive |
| C[C@H](CO)N1C[C@H](C)[C@@H](CN(C)C(=O)c2ccccc2)OCCCC[C@H](C)Oc2ccc(NS(=O)(=O)c3ccccc3)cc2C1=O | inactive |
| COc1cccc(S(=O)(=O)N(C)C[C@@H]2Oc3ncc(-c4ccc(F)cc4)cc3C(=O)N([C@H](C)CO)C[C@@H]2C)c1 | inactive |
| COc1ccc(OCCN2CCC(C(=O)N[C@@H](c3ccc(F)cc3)c3ccc4ccccc4n3)CC2)cc1 | active |
| CC(C)CC#Cc1ccc2c(c1)O[C@@H](CN(C)C(=O)NC1CCCC1)[C@H](C)CN([C@@H](C)CO)S2(=O)=O | inactive |
| C[C@@H]1CN([C@H](C)CO)C(=O)c2cc(NC(=O)Cn3cnnn3)ccc2O[C@H]1CN(C)S(=O)(=O)c1cn(C)cn1 | inactive |
| C[C@H]1CN([C@@H](C)CO)S(=O)(=O)c2ccc(C#Cc3ccncc3)cc2O[C@@H]1CN(C)S(=O)(=O)c1ccc(F)cc1 | inactive |
| Cc1cccc(NC(=O)C(C)C)c1 | inactive |
| C[C@@H]1CCCCO[C@@H](CN(C)S(=O)(=O)c2ccc(F)cc2)[C@@H](C)CN([C@@H](C)CO)C(=O)c2cc(NC(=O)c3ccccc3)ccc2O1 | inactive |
| CC1=C(C(=O)OCCN(Cc2ccccc2)c2ccccc2)[C@H](c2cccc([N+](=O)[O-])c2)C(P2(=O)OCC(C)(C)CO2)=C(C)N1 | inactive |
| Cc1ccc(S(=O)(=O)N(C)C[C@H]2Oc3ccc(NC(=O)CCN4CCOCC4)cc3C(=O)N([C@@H](C)CO)C[C@H]2C)cc1 | inactive |
| C[C@@H]1CN([C@H](C)CO)C(=O)c2cc(C#CCN(C)C)cnc2O[C@H]1CN(C)Cc1ccc2c(c1)OCO2 | inactive |
| COc1ccc2c3c(n(c2c1)C)[C@H](CO)N(C[C@]13CCN(CC1)Cc1cccc(c1)F)C(=O)Nc1ccc(cc1)F | active |
